Assay results published in PubChem BioAssay AID1159580 (chemical genetic matrix, 2015).
Among all 5,500 compounds or so, about 2,000 (36%) were called active. Roughly 18% stayed inconclusive and do not appear here. No stated cut-off is given here; in the data, active means normalized growth mostly below about 0.91 (no sharp cut-off); inconclusive means no clear call, values can overlap the other calls; inactive means mostly above about 0.92. Some of the results follow.

Experiment: chemical genetic growth profiling, strain panel (AID 1159580);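 further: tested at 20 µM; growth read once vehicle control cultures reached saturation at 30 °C; 1 = growth at the plate median or of vehicle wells; lower values mean less growth of the strain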
Conditions: S. cerevisiae deletion strains, growth OD

Measured: normalized growth

CCC(C)N(C)C(=O)c1cc2ccccc2c(-c2ccccc2Cl)n1 (centres undefined)
inactive: locus YAL040C, strain CLN3, active compounds read low 0.965 | locus YDR363W, strain ESC2, active compounds read low 0.973 | locus YER002W, strain NOP16, active compounds read low 1.03 | locus YGR078C, strain PAC10, active compounds read low 0.998 | locus YNL175C, strain NOP13, active compounds read low 1 | locus YNL197C, strain WHI3, active compounds read low 0.95 | locus YNL224C, strain SQS1, active compounds read low 0.988 | locus YNL322C, strain KRE1, active compounds read low 0.987 | locus YOR083W, strain WHI5 (second series), active compounds read low 0.955
